Screening data (PubChem BioAssay)
Tg IFNy HTS: T. gondii growth inhibition with IFN-gamma, primary screen, cell-based; Toxoplasma gondii growth in IFN-gamma-treated host cells; active compounds read low; activity change, negative = inhibition, % (test concentration not listed); 69,000 compounds, 3.8% hits; AID 1259416, 2018; in the data active = activity change below about -70%, passing the limit was not always enough;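 note: host cells are HeLa cells infected with Toxoplasma gondii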
Each line names hits and unclear results; the compound was inactive in the other large screens; ! = not confirmed by another sample. The entries come from a sample that favours hits as a whole.

CNC(=O)[C@H]1C[C@@H]2CN(Cc3ccoc3)C[C@@H]2N1C(C)C	none
CCCCNc1c(C(=O)OC)c(=O)[nH]c2c(Cl)cccc12	none
Cc1cccc(C(=O)N2CCC3(CC2)Nc2ccc(Cl)cc2-n2cccc23)c1	none
Cc1ccc(-n2c(SCc3nc(-c4cccc(C)c4)oc3C)nc3c(=O)[nH]cnc32)cc1	none
CC(C(=O)NCc1cc(-c2ccco2)on1)n1cnc2ccccc21 (centres undefined)	none
COc1ccc(C(=O)N(Cc2ccc(Cl)cc2)C2(C(=O)NCc3ccccc3)CCN(C(C)=O)CC2)cc1	none
O=C(Cn1c(=O)cc(C(=O)N2CCCC2)c2ccccc21)Nc1cc(F)ccc1F	none
O=C(NCCS(=O)(=O)c1ccc(F)cc1)C1OCCc2ccccc21 (centres undefined)	none
CCOC(=O)c1nc(NCCCN2CCN(Cc3ccccc3)CC2)c2ccccc2n1	none
Cc1n[nH]c(C)c1CN1CCc2[nH]cnc2C1c1cccc2cccnc12 (centres undefined)	none
CC(C)NC(=O)[C@@H]1C[C@@H](N)CN1Cc1cc(C(C)C)no1	none
O=C(c1nc(-c2cccc(F)c2)n2c1CCCCC2)N1CCN(c2ncccn2)CC1	none
COc1ccc(-c2nc(N3CCN(c4cccc(C(F)(F)F)c4)CC3)c3ccccc3n2)cc1	none
O=C(Cc1ccc(F)cc1)N1CCC2(CC1)COCCN(c1ncccn1)C2	none
O=c1cc(-c2ccc(O)c(O)c2)oc2cc(O)cc(O)c12	none
O=C(c1cc2cccnc2n(Cc2ccccc2F)c1=O)N1CCN(c2ccccc2F)CC1	none
CCOc1ccc(-c2nc(Cn3nnc(C(=O)Nc4cc(C)cc(C)c4)c3C)c(C)o2)cc1	none
O=C(CC(=O)c1ccccc1O)c1ccc(F)cc1	Tg IFNy HTS -109
NCCCCCNCC12CC3CC(CC(C3)C1)C2	none
Cc1ccccc1CN1C[C@@H]2c3nc(N4CCCC(C)C4)ncc3CS(=O)(=O)[C@H]2C1 (some centres undefined)	Tg IFNy HTS -86
COCCN1CC2(CCC1=O)CCN(Cc1cnc(C)[nH]1)CC2	none
Cc1ccc(S(=O)(=O)N2CCC3(CCCN(CC4CCOCC4)C3)C2)cc1 (centres undefined)	none
O=S1(=O)Cc2cnc(NCC3CC3)nc2[C@H]2CN(Cc3ccc(F)cc3)C[C@@H]21	none
Cc1ccc(C(=O)N2C[C@@H]3COC[C@@]3(Cc3nnc(C4CC4)o3)C2)o1	none
CC[C@@]1(O)C(=O)OCc2c1cc1n(c2=O)Cc2cc3cc(O)ccc3nc2-1	Tg IFNy HTS -90
CNC(=S)N1N=C(c2c(-c3ccccc3)c3cc(Cl)ccc3[nH]c2=O)CC1c1ccccc1 (centres undefined)	none
CC1CC(C)CN(C(=O)c2nc(-c3cccc(F)c3)n3c2CCCCC3)C1 (centres undefined)	none
CCCOC1CCCN(Cc2cc3cc(OC)ccc3[nH]c2=O)C1 (centres undefined)	none
CC(C)Oc1ccc(-c2noc(-c3c(O)c4cccc(Cl)c4[nH]c3=O)n2)cc1	none
O=C(NCCc1csc(-c2ccc(Cl)cc2)n1)c1ccco1	Tg IFNy HTS -81
Cc1ccnc(CC(C)N(C)C(=O)CCc2ccc(F)c(F)c2)c1 (centres undefined)	none
COc1ccc(Cl)cc1NC(=O)Nc1ccccc1	Tg IFNy HTS -82.7
O=C(Cn1ncc2c(N3CCOCC3)ncnc21)NC1CCCCC1	none
Cc1cc(C(=O)Oc2ccc(Cl)cc2)no1	none
O=C(c1cccnc1)N1CCCC2(CCN(Cc3ccccn3)C2)C1 (centres undefined)	none
Cc1oc(-c2ccc(NC(=O)c3cccc(F)c3)cc2)nc1Cn1cccn1	Tg IFNy HTS -87
Cc1nc(C(=O)Nc2ccccc2Cl)cc2c1[nH]c1ccccc12	Tg IFNy HTS -81
Cc1ccsc1[C@@H]1CCN(Cc2cn[nH]c2C(=O)O)C[C@H]1O	none
COC(=O)C1=C(C)NC(C)=C(C(=O)OCCCN2CCC(c3ccccc3)(c3ccccc3)CC2)[C@H]1c1cccc([N+](=O)[O-])c1	Tg IFNy HTS -71!
CC1CCCCN1S(=O)(=O)c1ccc2c(c1)CCC(=O)N2CC(=O)N1CCCC1 (centres undefined)	none
CCN(C)c1ccnc(N2CCN(c3cc(C)nc(N)n3)CC2)n1	none
CCC(CC)C(=O)N1CCC2(CC1)COCCN2CCN(C)C	none
CCn1cc2c(n1)C(COC)CN(C(=O)c1cscn1)C2 (centres undefined)	none
CCc1cccc(-n2nnc(C(=O)N3CCC(N4CCCCC4)CC3)c2-c2cccnc2)c1	none
Nc1ccc(-c2ccc3ncc4ccc(=O)n(-c5cccc(C(F)(F)F)c5)c4c3c2)cn1	Tg IFNy HTS -76
C=CCN(CC=C)C(=O)CN1CCCC(C(N)=O)C1 (centres undefined)	none
O=C(c1cc2c(s1)CCCCC2)N1Cc2cnn(CCO)c2C1	none
COc1ccc(NC(=O)c2nnn(Cc3nc(-c4ccccc4)oc3C)c2C)c(OC)c1	none
CC1CCN(C(=O)c2csc(-c3ccc(N4CCCC4)nc3)n2)CC1	none
COc1ccc(-c2cc(-c3ccccc3)c(C)c(-c3ccccc3)n2)cc1	none
Nc1ncnc2c1ncn2[C@@H]1O[C@H](CO)[C@@H](O)[C@H]1O	none
Cc1nc(C)c(C(=O)N2C[C@H]3OC(=O)N(Cc4ccccn4)[C@H]3C2)s1	none
COc1cc(C(=O)OCCCN(C)C)cc(OC)c1OC	none
CCCCN(CCCNc1nc(C(=O)OCC)nc2ccccc12)c1ccccc1	Tg IFNy HTS -78
CCOc1ccc2[nH]c(=O)c(CN3CCCN(C(=O)C4CC4)CC3)cc2c1	Tg IFNy HTS -83
CCc1nccc(-c2c(-c3ccccc3)ncn2CC2(CO)CCOCC2)n1	Tg IFNy HTS -83
O=C(Cc1ccc(Cl)cc1)NCCc1csc(-c2ccc(F)cc2)n1	none
CCn1c(CC2CCN(C(=O)c3ccc4nc[nH]c4c3)CC2)n[nH]c1=O	none
Nc1nc(N)c(Cc2ccccc2)cc1Cc1ccccc1	none
Cc1nc(CO[C@H]2CN(S(C)(=O)=O)[C@H]3COC[C@@H]23)cs1	none
CCOC(=O)c1nc(NCc2cccc(Cl)c2)c2ccccc2n1	none
Cc1oc(C2CCN(C(=O)Cc3ccccc3F)CC2)nc1C(=O)N1CCCC1	none
COCCCNC(=O)N1CCC2(CC1)Nc1cc(F)ccc1-n1cccc12	none
O=C(Nc1ccc(OC(F)(F)F)cc1)c1cscc1Sc1ccc(Cl)cc1	none
Cc1cc(C)cc(C(=O)Nc2ccc(-c3nc(Cn4cccn4)c(C)o3)cc2)c1	none
CO[C@H]1CCN(c2ccc(C)nn2)[C@H]1Cc1cnn(C)c1	none
Cc1ccc(-c2nc(C(=O)Nc3cc(C)on3)c3n2CCCCC3)cc1	Tg IFNy HTS -110
Cc1cccc(-c2ccc([C@H]3[C@H]4CN(S(=O)(=O)c5ccccc5F)CCCCN4[C@H]3CO)cc2)c1	none
Cc1ccc(NC(=O)CN2C(=O)CCc3cc(S(=O)(=O)N4CCCC4)ccc32)cc1	none
CCCNc1ncc(CN2CC[C@@H](N)[C@@H](OC)C2)cn1	none
Cc1ccc(-c2nc(Cn3nnc(C(=O)Nc4ccccc4C)c3C)c(C)o2)cc1	Tg IFNy HTS -88
COc1ccc(S(=O)(=O)N2CCC(c3nc(C(=O)N4CCCC4)c(C)o3)CC2)cc1	none
COc1ccc([C@@H]2CC(=O)c3c(O)cc(O)cc3O2)cc1O	Tg IFNy HTS -77!
